# Test results taken from PubChem BioAssay (EPA / NIEHS).
# Calls of active or inactive are those of the source. The calls were made as follows: active = hit-call score of the fitted dose curve at least 0.9, where 1 is the maximum; inactive = score below 0.9.
# Assay: CCTE_Shafer_MEA_dev_burst_duration_mean: CCTE's Neural Network Formation Assay for Mean Burst Duration, Shafer Lab (AID 2284045);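 as to AC50: curve fitted for loss meaning shorter burst duration than DMSO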
# Experimental: CCTE_Shafer_MEA_dev assay is conducted using Axion Biosystems 48 well microelectrode array (MEA) plates and Maestro recording system. Each well of the MEA plate contains a grid of 16 microelectrodes embedded in the culture surface. Electrically active cells, such as neurons, can be cultured over the electrodes, and electrical activity in these cells can be recorded extracellularly. The spontaneous firing of neurons is captured from each electrode on a microsecond timescale providing both temporally and spatially precise data. […] The CCTE_Shafer_MEA_dev assay uses primary cultures of rat cortical neurons. Recordings are made on days post-plating 5, 7, 9 and 12. As these cultures mature over time, neural networks develop functional activity and form cohesive networks in which electrical activity can be highly coordinated. CCTE_Shafer_MEA_dev_burst_duration_mean is 1 of 19 assay components of the CCTE_Shafer_MEA_dev assay. It measures the average time interval from the first spike (action potential firing) to the last spike in a singe-electrode burst (temporally-clustered group of spikes) during a recording in a microelectrode array (MEA) using Axion Biosystems Maestro 768 channel amplifier with the AxIS adaptive spike detector. The mean burst duration is averaged across the actively bursting electrodes to report a well-mean value. To collapse across multiple recordings made on days post-plating 5, 7, 9 and 12, the trapezoidal area-under-the-curve of the component is calculated.Data from the assay component CCTE_Shafer_MEA_dev_burst_duration_mean was analyzed into 1 assay endpoint. This assay endpoint, CCTE_Shafer_MEA_dev_burst_duration_mean, was analyzed in the negative analysis fitting direction relative to DMSO as the negative control and baseline of activity. Using a type of functional reporter, gain or loss-of-signal activity can be used to understand electrical activity.
# On the day prior to culture, each well was coated thoroughly with 150 uL of 0.05% polyethyleneimine (PEI, Sigma Cat P3143) in 50 mM HEPES (Sigma Cat H7523) at a pH of 8. The plate was incubated at 37C for one hour. PEI was rinsed out with 500 uL of sterile water three times. Plates were stored at 4C until the day of culture. This culture was plated at a seeding density of 1.5 x 10^5 cells/well on a 48-well MEA plate, prepared as described above. Cells were administered via a 25 uL media/laminin ([…]; Sigma Cat L2020-1MG) drop directly onto the microelectrode array, as adding the cells with the laminin results in better attachment than pre-coating with laminin. After 2 hours, an additional 475 uL of cortical media was added and the cells returned to the incubator. Exposure starts at day 0 of plating and is continued over twelve days of network development until the experiment is terminated. Cells are fed with fresh medium on DIV 5 and 9, following the recordings on those days. The entire volume of media in the well is exchanged and any vehicle or compound treatment is renewed. Complete details are found in OP-NHEERL/ISTD/SBB/TJS/2015-03-r0 (available on request, email shafer.tim@epa.gov). Measurement of the electrical activity is non-invasive, and recordings can be made from the same plate over multiple different days of the culture. In cortical neurons, this allows for the measurement of extracellular action potentials over the period during which networks form in the MEA plate.
SMILES,outcome,AC50
O=C(O)C(F)(F)C(F)(F)C(=O)O,inactive,
O=P1(N(CCCl)CCCl)NCCCO1 (centres undefined),inactive,
O=C(O)C=CC(F)(C(F)(F)F)C(F)(F)F,inactive,
ClC1=C(Cl)C2(Cl)C3C(Cl)C(Cl)CC3C1(Cl)C2(Cl)Cl (centres undefined),inactive,
O=C(O)C(F)(OC(F)(F)C(F)(F)C(F)(F)F)C(F)(F)F (centres undefined),inactive,
c1ccc(OP(Oc2ccccc2)Oc2ccccc2)cc1,inactive,
CCOc1ccc(C(C)(C)COCc2cccc(Oc3ccccc3)c2)cc1,inactive,
O=C(O)C(F)(F)OC(F)(F)C(F)(F)OC(F)(F)C(=O)O,inactive,
CCCCC(CC)COC(=O)c1c(Br)c(Br)c(Br)c(Br)c1C(=O)OCC(CC)CCCC (centres undefined),inactive,
CCCCC(CC)COP(=O)(Oc1ccccc1)Oc1ccccc1 (centres undefined),inactive,
O=P(Oc1ccccc1)(Oc1ccccc1)Oc1ccccc1,inactive,
OCC(F)(F)OC(F)(F)C(F)(F)OC(F)(F)C(F)(F)OC(F)(F)F,inactive,
CO/N=C(/C(=O)OC)c1ccccc1COc1ccccc1C,,0.863 µM (active)
C=CC(=O)OCC(F)(F)C(F)F,,8.76 µM (active)
CCC1(c2ccccc2)C(=O)N=C(O)NC1=O (centres undefined),inactive,
O=S(=O)(c1ccc(O)cc1)c1ccc(O)cc1,inactive,
CC(O)C(F)(F)C(F)(F)F (centres undefined),inactive,
O=C(O)C(F)(F)OC(F)(F)C(F)(F)OC(F)(F)F,inactive,
CC(C)(C)c1ccccc1OP(=O)(Oc1ccccc1)Oc1ccccc1,inactive,
OCC(F)(F)OC(F)(F)C(F)(F)OC(F)(F)CO,inactive,
c1cc2c3c(cccc3c1)CC2,inactive,
CCOP(=S)(OCC)SCSCC,inactive,
O=C(O)C1C(C(=O)O)C2(Cl)C(Cl)=C(Cl)C1(Cl)C2(Cl)Cl (centres undefined),inactive,
OCC(F)(F)OC(F)(F)C(F)(F)OC(F)(F)C(F)(F)OC(F)(F)CO,inactive,
